Measurements reported in PubChem BioAssay (NCI).
Compounds without any hit were thinned out: in the full panel of roughly 79,000, 15% have a hit. Unmarked numbers belong to inactive results. Activity calls are given as the source filed them. No stated cut-off is given here; in the data, active means growth inhibition above about 70%; inactive means the rest.

Columns and labels:
[1] = NCI Yeast Anticancer Drug Screen. Data for the rad50 strain (AID 155);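 further: 0% = growth of vehicle-only cultures of the same strain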; conditions: S. cerevisiae rad50 strain growth inhibition, hits give high values
Procedure, shortened: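 Yeast carrying a defined DNA repair defect were exposed to test compounds, and growth was compared with vehicle-treated controls to give percent inhibition.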

[2] = NCI Yeast Anticancer Drug Screen. Data for the mec2-1 strain (AID 157); conditions: S. cerevisiae mec2-1 strain, hits give high values
Procedure, shortened: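 Vehicle-treated cultures served as reference for growth inhibition of compound-exposed mec2-1 yeast.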

[3] = NCI Yeast Anticancer Drug Screen. Data for the sgs1 mgt1 strain (AID 161);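 further: 0% = growth of cultures given vehicle only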; conditions: S. cerevisiae sgs1 mgt1 strain, hits give high values
Procedure, shortened: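 Inhibition of yeast growth, normalised to vehicle-treated controls, is reported for a strain bearing genetic alterations in DNA damage repair.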

[4] = NCI Yeast Anticancer Drug Screen. Data for the cln2 rad14 strain (AID 165);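 further: 0% = growth equal to vehicle treated cultures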; conditions: S. cerevisiae cln2 rad14 strain, hits give high values
Procedure, shortened: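 Each compound was tested on cln2 rad14 yeast. Inhibition of growth was calculated against vehicle-exposed controls.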

[5] = NCI Yeast Anticancer Drug Screen. Data for the bub3 strain (AID 167); conditions: S. cerevisiae bub3 mutant strain, hits give high values
Procedure, shortened: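 Compounds were applied to a genetically altered yeast strain carrying a cell-cycle control defect. Growth inhibition was scored against vehicle-treated controls.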

[6] = NCI Yeast Anticancer Drug Screen. Data for the mlh1 rad18 strain (AID 175); conditions: S. cerevisiae mlh1 rad18 strain growth inhibition, hits give high values
Procedure, shortened: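 Vehicle-treated cultures served as the reference for growth inhibition in a yeast strain carrying DNA damage repair alterations exposed to each compound.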

[7] = at 5.0 µM (retest, dose inferred, filed as 0.5)
[8] = at 50.0 µM (retest, dose inferred, filed as 5.0)

Structure (SMILES) | growth inhibition [1, 7] | growth inhibition [1, 8] | growth inhibition ([1]; at 50.0 µM) | growth inhibition [2, 7] | growth inhibition [2, 8] | growth inhibition ([2]; at 50.0 µM) | growth inhibition [3, 7] | growth inhibition [3, 8] | growth inhibition ([3]; at 50.0 µM) | growth inhibition [4, 7] | growth inhibition [4, 8] | growth inhibition ([4]; at 50.0 µM) | growth inhibition [5, 7] | growth inhibition [5, 8] | growth inhibition ([5]; at 50.0 µM) | growth inhibition [6, 7] | growth inhibition [6, 8] | growth inhibition ([6]; at 50.0 µM)
CC(=O)c1ccc([As]=O)cc1 (configuration not stated) | 16% | 100% (active) | 99.8% (active) | 19% | 100% (active) | 99.8% (active) | 13% | 99% (active) | 99.8% (active) | -9% | 99% (active) | 99.4% (active) | -8% | 100% (active) | 99.5% (active) | 14% | 100% (active) | 99.5% (active)
OC1CC([CH2][Hg][I])OC([CH2][Hg][I])C1 (configuration not stated) | 99% (active) | 98% (active) | 92.8% (active) | 100% (active) | 99% (active) | 97.3% (active) | 99% (active) | 99% (active) | 96.5% (active) | 99% (active) | 99% (active) | 97.2% (active) | 99% (active) | 99% (active) | 98.5% (active) | 99% (active) | 99% (active) | 86.2% (active)
O=C(O)C(O)(c1ccc(-c2ccccc2)cc1)c1ccc(-c2ccccc2)cc1 | 16% | 91% (active) | 96.4% (active) | 13% | 93% (active) | 97% (active) | 0% | 95% (active) | 96.2% (active) | 5% | 93% (active) | 95% (active) | -12% | 93% (active) | 96.9% (active) | 1% | 96% (active) | 96.8% (active)
COC(CNS(=O)(=O)c1ccccc1)[CH2][Hg][O]C(C)=O (configuration not stated) | 1% | -1% | 99.5% (active) | -3% | 13% | 98.8% (active) | -5% | 19% | 99.2% (active) | -4% | 6% | 99.1% (active) | 2% | 4% | 99.2% (active) | -2% | 11% | 99.2% (active)
CN(C)c1ccc(C(c2c(O)c3ccccc3oc2=O)c2c(O)c3ccccc3oc2=O)cc1 | 0% | 40% | 59.2% | -8% | 26% | 65.6% | 4% | 42% | 60% | -5% | 13% | 18.5% | -3% | 16% | 34.3% | -3% | 13% | 51%
Cc1ccc(C(=O)C2C(c3ccccc3)N2C2CCCCC2)cc1 (configuration not stated) | 0% | 95% (active) | 11.1% | -8% | 88% (active) | 7.95% | -1% | 89% (active) | 57.5% | -20% | 96% (active) | 0.3% | -8% | 85% (active) | 19.8% | 2% | 92% (active) | 71.6% (active)
COC(=O)[CH2][Sn]([CH2]C(=O)OC)([c]1ccccc1)[c]1ccccc1 | 80% (active) | 97% (active) | 88.3% (active) | 79% (active) | 99% (active) | 88.5% (active) | 77% (active) | 99% (active) | 86.9% (active) | 52% | 99% (active) | 86.7% (active) | 82% (active) | 99% (active) | 84.4% (active) | 86% (active) | 97% (active) | 92% (active)
O=C(Nc1n[c]([Hg][Cl])[c]([Hg][Cl])s1)OCc1ccccc1 | 99% (active) | 98% (active) | 99% (active) | 99% (active) | 99% (active) | 99.5% (active) | 98% (active) | 99% (active) | 99.3% (active) | 34% | 99% (active) | 98.9% (active) | 100% (active) | 99% (active) | 99.2% (active) | 99% (active) | 98% (active) | 98.9% (active)
CC1=NNC(=O)C1(Br)Br | -2% | 21% | 8.7% | -3% | 9% | 11.9% | 2% | 16% | 14.2% | 13% | 31% | 69.6% | 1% | 75% (active) | 43.1% | -13% | -2% | -23.8%
O=C(OCC(CCl)OC(=O)C(Cl)(Cl)Cl)C(Cl)(Cl)Cl (configuration not stated) | 2% | -5% | 52.2% | 12% | 16% | 46.4% | -31% | -16% | 67% | 2% | 0% | 78.5% (active) | 1% | -4% | 55.3% | -30% | -53% | 54.8%
CCOC(=O)c1ccc(NP(=O)(Oc2ccccc2)Oc2ccccc2)cc1 | -4% | 49% | 64.8% | 18% | 75% (active) | 52.9% | -18% | 66% | 64.7% | -10% | 56% | 69.2% | -6% | 89% (active) | 59.5% | 24% | 88% (active) | 77.8% (active)
[O-][n+]1ccccc1S | 99% (active) | 99% (active) | 99.4% (active) | 100% (active) | 100% (active) | 99.7% (active) | 100% (active) | 99% (active) | 99.7% (active) | 99% (active) | 99% (active) | 99.2% (active) | 99% (active) | 99% (active) | 99.3% (active) | 99% (active) | 99% (active) | 99.5% (active)
O=[As](O)(O)c1ccc(Cc2ccc([As](=O)(O)O)cc2)cc1 | 82% (active) | 100% (active) | 99.2% (active) | 62% | 100% (active) | 99.5% (active) | 26% | 99% (active) | 99% (active) | 59% | 99% (active) | 98.5% (active) | 66% | 100% (active) | 99.1% (active) | 78% (active) | 99% (active) | 99.2% (active)
O=Cc1ccccc1O.O=Cc1ccccc1O.[O]=[Mo]=[O] | 5% | 29% | 11.8% | -1% | 36% | 3.65% | 8% | 41% | 8.2% | -7% | 16% | 42% | -3% | 34% | -5.6% | 2% | 46% | 2.45%
COc1cc(C2c3cc4c(cc3[C@@H](Nc3ccc([N+](=O)[O-])cc3)C3COC(=O)[C@H]23)OCO4)cc(OC)c1O (some centres not stated) | 96% (active) | 96% (active) | 84.4% (active) | 97% (active) | 97% (active) | 91% (active) | 49% | 98% (active) | 87.7% (active) | 22% | 97% (active) | 86.6% (active) | 54% | 98% (active) | 87.2% (active) | 95% (active) | 96% (active) | 88.5% (active)
CC12CCCCC1C(=O)C2(Cl)Cl (configuration not stated) | -1% | 11% | 11.8% | 1% | 17% | -2.45% | -1% | 48% | 43% | -1% | -4% | 1.65% | 3% | 13% | -3.55% | 1% | 37% | 27.4%
CC[S+](C)c1ccc(-c2c3nc(c(-c4ccc([S+](C)CC)cc4)c4ccc([nH]4)c(-c4ccc([S+](C)CC)cc4)c4nc(c(-c5ccc([S+](C)CC)cc5)c5ccc2[nH]5)C=C4)C=C3)cc1 (configuration not stated) | 95% (active) | 95% (active) | 86.8% (active) | 98% (active) | 97% (active) | 90.7% (active) | 73% (active) | 97% (active) | 91.8% (active) | 56% | 96% (active) | 89.5% (active) | 94% (active) | 96% (active) | 89% (active) | 96% (active) | 95% (active) | 88.5% (active)
[Cl][Sn]([Cl])([c]1ccccc1)[c]1ccccc1.c1ccc2nc(-c3ccc4ccccc4n3)ccc2c1 | 16% | 97% (active) | 84% (active) | 16% | 98% (active) | 96% (active) | 32% | 97% (active) | 75.3% (active) | 6% | 96% (active) | 45.1% | 5% | 96% (active) | 59.6% | 23% | 96% (active) | 93.2% (active)
O=C(CCl)Nc1ccc(Cl)cc1 | 3% | 44% | 54.6% | 1% | 29% | 59.5% | -2% | 44% | 67.3% | -2% | 16% | 40.9% | 1% | 40% | 51.9% | 1% | 45% | 61.2%
